This is part of a sample that, as a whole, favours compounds with a hit. Of some 79,000 tested, about 15% had one in any assay. A number with no mark means an inactive call. The source made the active and inactive calls. Rule as the data show it: active = growth inhibition above about 70%; inactive = the rest.
Experiments:
[1] = NCI Yeast Anticancer Drug Screen. Data for the rad50 strain (AID 155);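 also: 0% = growth of vehicle-only cultures of the same strain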; details: S. cerevisiae rad50 strain growth inhibition; at 50.0 µM; stronger effect = higher value
How it was run: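 Vehicle-treated cultures provide the reference for the growth inhibition reported for compound-exposed, repair-deficient yeast.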

[2] = NCI Yeast Anticancer Drug Screen. Data for the mec2-1 strain (AID 157); details: S. cerevisiae mec2-1 strain, at 50.0 µM, stronger effect = higher value
How it was run: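 Using mec2-1 yeast: add compound, measure growth, express inhibition versus vehicle-treated cultures.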

[3] = NCI Yeast Anticancer Drug Screen. Data for the sgs1 mgt1 strain (AID 161);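 also: 0% = growth of cultures given vehicle only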; details: S. cerevisiae sgs1 mgt1 strain, at 50.0 µM, stronger effect = higher value
How it was run: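 Growth of a repair-deficient yeast mutant was monitored after compound treatment and expressed as inhibition relative to vehicle-treated cultures.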

[4] = NCI Yeast Anticancer Drug Screen. Data for the cln2 rad14 strain (AID 165);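 also: 0% = growth equal to vehicle treated cultures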; details: S. cerevisiae cln2 rad14 strain, at 50.0 µM, stronger effect = higher value
How it was run: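 Yeast strain cln2 rad14, bearing defects in cell cycle control and DNA repair, serves as the test system; values reflect growth inhibition compared with vehicle.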

[5] = NCI Yeast Anticancer Drug Screen. Data for the bub3 strain (AID 167); details: S. cerevisiae bub3 mutant strain, at 50.0 µM, stronger effect = higher value
How it was run: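 Mutant yeast screening strain plus compound; vehicle-treated cultures serve as the 0% inhibition reference.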

[6] = NCI Yeast Anticancer Drug Screen. Data for the mlh1 rad18 strain (AID 175); details: S. cerevisiae mlh1 rad18 strain growth inhibition; at 50.0 µM; stronger effect = higher value
How it was run: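 Steps: expose repair-defective yeast to compound; measure growth; express inhibition against vehicle-treated controls.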

| SMILES | growth inhibition [1] | growth inhibition [2] | growth inhibition [3] | growth inhibition [4] | growth inhibition [5] | growth inhibition [6] |
| --- | --- | --- | --- | --- | --- | --- |
| CC(C)SCCO | -2.55% | 10.2% | 7.6% | -9.65% | -26.6% | -13.4% |
| CCCNc1nc2c(c(=O)n(C)c(=O)n2C)n1C | -11.2% | 0.1% | 13.7% | -29.7% | 23.1% | 7.9% |
| CC1OC2(CC(OCc3ccccc3)C1OCc1ccccc1)OCCO2 (stereo not given) | -10.9% | -3.85% | -8.7% | -4.8% | 21.6% | -31.9% |
| CC(=O)Nc1cccc(N=NN(C)C)c1 | 14.2% | 14.1% | 39% | 20.5% | 34.4% | 29.6% |
| CCOC(=O)C[P+](c1ccc(OC)cc1)(c1ccc(OC)cc1)c1ccc(OC)cc1 | 90.8% (active) | 95.8% (active) | 92.5% (active) | 92.9% (active) | 92.3% (active) | 91.5% (active) |
| Oc1cc(O)cc(/C=C/c2ccc(O)c(O)c2)c1 | 5.2% | -2.35% | 6% | 5.95% | 18.4% | 18.6% |
| COC(=O)C(C)(C#N)/C(C)=C/C(C)C (stereo not given) | -12.7% | -20.9% | -12.8% | -3.9% | -24.8% | -33% |
| CCOC(=O)CC1CCC(CCCCC2CCC(CC(=O)OCC)CC2)CC1 (stereo not given) | 76% (active) | 44.5% | 80% (active) | 57.4% | 22.2% | 45.2% |
| O=C1c2ccccc2CC12Cc1ccccc1C2 | 2.05% | -17.4% | -3.85% | -15.3% | -29.7% | 0.15% |
| O=[N+]([O-])/C=C/c1cn(CCCCCn2cc(/C=C/[N+](=O)[O-])c3ccccc32)c2ccccc12 | -5.65% | -8.65% | -2.45% | -7.65% | 8.35% | -9.8% |
| O=c1[nH]c2ccccc2[nH]1 | -18.8% | -14.9% | -7.6% | -28% | -13.2% | -14.4% |
| O=C1CCC23CC(C=CC=C12)n1c(=O)n(-c2ccccc2)c(=O)n13 (stereo not given) | 13.2% | -1.55% | 4.1% | 21.1% | -14.7% | 16.7% |
| Cc1ccc(C(=O)OC2C(OC(=O)Nc3ccccc3)OC(COC(=O)c3ccccc3)C2OC(=O)c2ccccc2)cc1 (stereo not given) | 1.95% | 10.1% | 9.45% | 13.8% | -12.4% | 30% |
| O=c1cc(CC2(O)CCCCC2)c2ccccc2[nH]1 | -3.95% | 0.3% | -2.5% | -58% | -48.8% | 9.8% |
| CC(C)(C)C(=O)/C(O)=C\c1ccccc1 | -4.25% | 6.2% | -12.2% | -10.7% | 10.9% | -1.2% |
| CN(CC(=O)O)c1ncc2c(n1)-c1ccccc1OC2c1ccccc1 (stereo not given) | 21.9% | 19.6% | 44.5% | 47% | 28.9% | 67.8% |
| C1CSC(SCCCSC2SCCCS2)SC1 | -4.1% | 5.3% | -9.9% | -7.1% | -12.2% | -14.1% |
| COc1ccc(CC(C)=C(C#N)C#N)cc1OC | -10.8% | -2.45% | -8.25% | 11.8% | -0.05% | -17.3% |
| O=C(Nc1ccccc1)OC1OC(COC(=O)c2ccccc2)C(OC(=O)c2ccccc2)C1OS(=O)(=O)c1ccc([N+](=O)[O-])cc1 (stereo not given) | -18.1% | 0.15% | -18.2% | -25.6% | -13.1% | -15.8% |
| CC1=CN(c2ccccc2)S2=C1c1sc3c(c1N2c1ccc(Br)cc1)CCCC3 (stereo not given) | 0.9% | -21.9% | -27.5% | 14.4% | 3.15% | -52.2% |

| SMILES | growth inhibition [1] | growth inhibition [2] | growth inhibition [3] | growth inhibition [4] | growth inhibition [5] | growth inhibition [6] |
| --- | --- | --- | --- | --- | --- | --- |
| COC(=O)C12C=CC(C1)n1c(=O)n(-c3ccccc3)c(=O)n12 (stereo not given) | -8.55% | 7.25% | 0.5% | -0.2% | 4.4% | -2.9% |
| CCOC(=O)c1cn(CC)c2ccc3ccsc3c2c1=O | -18.2% | -40.4% | -15.5% | 10.2% | -9.4% | -30.9% |
| c1ccc(CCc2nc3ccccc3[nH]2)cc1 | -1.9% | 11.1% | 1.5% | -33.6% | -37.1% | -10.9% |
| C[n+]1c(I)ccc2ccccc21 | 35% | 36.5% | 53.4% | 15% | 15.9% | 36.3% |
| O=C(COc1ccc(Cl)c(Cl)c1)Nc1ccc(C(=O)CCl)cc1 | 6% | 31.3% | 19.4% | -3.35% | 42.5% | 9.3% |
| CNc1ccc([N+](=O)[O-])cn1 | 19.9% | -13.4% | 31.6% | 8.75% | 19.9% | 4.15% |
| Cc1ccc(C)c(N2C(=O)C(=O)C(c3nc4ccccc4s3)/C(=N/NC(=O)NN)C2=O)c1 (stereo not given) | 1.9% | 14.1% | -5.75% | -2.55% | -2.1% | -16.9% |
| CCOC(=O)NC(=O)c1cn(CCN2CCN(C(=O)NCCCCCCNC(=O)N3CCN(CCn4cc(C(=O)NC(=O)OCC)c(=O)n(CCN(CC)CC)c4=O)CC3)CC2)c(=O)n(CCC(CC)CC)c1=O | -10.1% | 8.7% | -6.65% | -20.9% | 2.5% | -31.5% |
| Nc1ccc(Br)c(N)c1 | -0.95% | -3.65% | -5.35% | -16.9% | -21.6% | -24.9% |
| CC12CCC(O)CC1=CCC1C2CCC2(C)C1CC1=CC(C#N)C(=O)NC12O (stereo not given) | 3.55% | 6.85% | 1.35% | -65.4% | -0.3% | 17.2% |
| COC(=O)NC1CCCCC1 | -2.5% | -13.8% | -4.6% | 20.6% | -8.2% | -6.35% |
| O=C(CN(c1ccc(S(=O)(=O)O)cc1)c1ccc(S(=O)(=O)O)cc1)Nn1cnc2ccc(S(=O)(=O)N(c3ccc(S(=O)(=O)O)cc3)c3ccc(S(=O)(=O)O)cc3)cc2c1=O | 29.1% | 6.15% | 31.2% | 19.2% | 26% | 34.1% |
| CN1CCCC2[C@@H]3CCC4=C(O)C(=O)CC[C@]4(C)C3CC[C@@]21C (stereo not given in full) | 9.05% | -6.05% | -4% | 22.1% | 0.85% | 18.4% |
| CCOC(=O)c1c(Cl)c(CC)c(Cl)n2c1nc1ccccc12 | -12.7% | -7.45% | 14.8% | -9.6% | -2.8% | 4.05% |
| Cc1ccc(S(=O)(=O)OCC(C)(C)CC#N)cc1 | 10.9% | 30.6% | 35.9% | 16.9% | 46.4% | 23.9% |
| O=C(O)CCC(=O)c1ccc2c3c(cccc13)CC2 | 22.6% | 0.9% | 15.2% | 46% | 21.5% | 36% |
| CCNC(C(=O)O)C1CCCCC1 (stereo not given) | -6.45% | -2.95% | -1.65% | 8.5% | -0.8% | -1.25% |
| O=S(=O)([O-])Sn1c(-c2ccccc2)c[n+]2ccccc12 | 11.8% | 5.55% | 13.9% | 14.2% | 12.1% | 10.8% |
| CC(C)OC(=O)CC#N | -4.55% | -9.55% | -7.7% | -28.7% | 0.6% | 14.8% |
| O=C(CCS(=O)(=O)CCC(=O)c1cccs1)c1cccs1 | 4.2% | 10.3% | 1.9% | -4.15% | -3.55% | 15.6% |

Reference: PubChem BioAssay (NCI)
